Data: PubChem BioAssay (NCI)
About 83,000 compounds went through this panel and 20% of them were active in at least one assay; those are over-represented in the sample as a whole.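 In brief: 96-well plates, 48 h treatment, single concentration, percent growth endpoint.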

Key:
Assay in all cases: NCI-60 one-dose screen, 48 h (100 = growth as untreated, 0 = no growth, -100 = all killed)
Details in all cases: 10 µM unless noted; active means growth percent below 10; inactive means the rest
NCI-H23 lung = tested on: NCI-H23 lung
NCI-H226 lung = tested on: NCI-H226 lung
NCI-H322M lung = tested on: NCI-H322M lung
HOP-62 NSCLC = tested on: HOP-62 NSCLC
NCI-H460 lung = tested on: NCI-H460 lung
HOP-92 NSCLC = tested on: HOP-92 NSCLC
NCI-H522 lung = tested on: NCI-H522 lung
A549/ATCC NSCLC = tested on: A549/ATCC NSCLC
786-0 renal = tested on: 786-0 renal
COLO 205 colon = tested on: COLO 205 colon
DU-145 prostate = tested on: DU-145 prostate
K-562 leukemia = tested on: K-562 leukemia
MALME-3M melanoma = tested on: MALME-3M melanoma
MDA-MB-231 breast = tested on: MDA-MB-231 breast
RXF 393 renal = tested on: RXF 393 renal
SF-268 CNS = tested on: SF-268 CNS
SF-295 CNS = tested on: SF-295 CNS
SF-539 CNS = tested on: SF-539 CNS
UACC-257 melanoma = tested on: UACC-257 melanoma
M14 melanoma = tested on: M14 melanoma

Measured: growth

c1ccc(Nc2ccccn2)nc1
inactive: NCI-H23 lung 95.9% | NCI-H226 lung 89% | NCI-H322M lung 100% | HOP-62 NSCLC 95.9% | NCI-H460 lung 96.5% | HOP-92 NSCLC 95.8% | NCI-H522 lung 88.2% | A549/ATCC NSCLC 109% | 786-0 renal 97.6% | COLO 205 colon 104% | DU-145 prostate 120% | K-562 leukemia 90.5% | MALME-3M melanoma 83.4% | MDA-MB-231 breast 97.1% | RXF 393 renal 97.9% | SF-268 CNS 102% | SF-295 CNS 99.3% | SF-539 CNS 94.6% | UACC-257 melanoma 95.3% | M14 melanoma 99.9%

Cc1ccc(S(N)(=O)=O)cc1Cl
inactive: NCI-H23 lung 111% | NCI-H226 lung 105% | NCI-H322M lung 121% | HOP-62 NSCLC 110% | NCI-H460 lung 113% | HOP-92 NSCLC 101% | NCI-H522 lung 98.6% | A549/ATCC NSCLC 92.9% | 786-0 renal 100% | COLO 205 colon 104% | DU-145 prostate 120% | K-562 leukemia 92.3% | MALME-3M melanoma 116% | MDA-MB-231 breast 98% | RXF 393 renal 125% | SF-268 CNS 108% | SF-295 CNS 113% | SF-539 CNS 106% | UACC-257 melanoma 109% | M14 melanoma 105%

Cc1ccc(C)c2c1CCC2=O
inactive: NCI-H23 lung 95.4% | NCI-H226 lung 91.4% | NCI-H322M lung 101% | HOP-62 NSCLC 93.2% | NCI-H460 lung 97.4% | HOP-92 NSCLC 94.7% | NCI-H522 lung 96.7% | A549/ATCC NSCLC 114% | 786-0 renal 99.6% | COLO 205 colon 114% | DU-145 prostate 102% | K-562 leukemia 133% | MALME-3M melanoma 103% | MDA-MB-231 breast 117% | RXF 393 renal 87.9% | SF-268 CNS 96.8% | SF-295 CNS 91.6% | SF-539 CNS 95.6% | UACC-257 melanoma 107% | M14 melanoma 95.7%

COC1OC(COC(C)=O)C(OC(C)=O)C(OC(C)=O)C1OC(C)=O (stereo not given)
inactive: NCI-H23 lung 98% | NCI-H226 lung 91.1% | NCI-H322M lung 101% | HOP-62 NSCLC 97.9% | NCI-H460 lung 115% | HOP-92 NSCLC 92.8% | NCI-H522 lung 71.9% | A549/ATCC NSCLC 91.5% | 786-0 renal 98.8% | COLO 205 colon 98.7% | DU-145 prostate 111% | K-562 leukemia 102% | MALME-3M melanoma 96.9% | MDA-MB-231 breast 90% | RXF 393 renal 114% | SF-268 CNS 101% | SF-295 CNS 90.1% | SF-539 CNS 98.4% | UACC-257 melanoma 85% | M14 melanoma 104%

C1Cc2onc(-c3noc4c3CCC4)c2C1
inactive: NCI-H23 lung 105% | NCI-H226 lung 120% | NCI-H322M lung 103% | HOP-62 NSCLC 103% | NCI-H460 lung 137% | HOP-92 NSCLC 108% | NCI-H522 lung 96.5% | A549/ATCC NSCLC 104% | 786-0 renal 106% | COLO 205 colon 115% | DU-145 prostate 115% | K-562 leukemia 109% | MALME-3M melanoma 108% | MDA-MB-231 breast 116% | RXF 393 renal 134% | SF-268 CNS 110% | SF-295 CNS 104% | SF-539 CNS 108% | UACC-257 melanoma 110% | M14 melanoma 110%

C/C=C/C1OCC(CC)C(CCC)O1 (stereo not given)
inactive: NCI-H23 lung 113% | NCI-H226 lung 111% | NCI-H322M lung 111% | HOP-62 NSCLC 111% | NCI-H460 lung 109% | HOP-92 NSCLC 110% | NCI-H522 lung 91.1% | A549/ATCC NSCLC 88% | 786-0 renal 111% | COLO 205 colon 114% | DU-145 prostate 115% | K-562 leukemia 89.3% | MALME-3M melanoma 114% | MDA-MB-231 breast 100% | RXF 393 renal 124% | SF-268 CNS 101% | SF-295 CNS 113% | SF-539 CNS 99.1% | UACC-257 melanoma 93.5% | M14 melanoma 104%

CCOC(=O)CO
inactive: NCI-H23 lung 104% | NCI-H226 lung 99.8% | NCI-H322M lung 98.2% | HOP-62 NSCLC 104% | NCI-H460 lung 106% | HOP-92 NSCLC 95.6% | NCI-H522 lung 97% | A549/ATCC NSCLC 102% | 786-0 renal 105% | COLO 205 colon 117% | DU-145 prostate 120% | K-562 leukemia 97.4% | MALME-3M melanoma 87% | MDA-MB-231 breast 109% | RXF 393 renal 93.7% | SF-268 CNS 115% | SF-295 CNS 103% | SF-539 CNS 119% | UACC-257 melanoma 102% | M14 melanoma 104%

O=S1(=O)c2ccccc2Oc2ccccc21
inactive: NCI-H23 lung 104% | NCI-H226 lung 100% | NCI-H322M lung 101% | HOP-62 NSCLC 93.4% | NCI-H460 lung 99% | HOP-92 NSCLC 90.4% | NCI-H522 lung 78.2% | A549/ATCC NSCLC 95.4% | 786-0 renal 99.9% | COLO 205 colon 109% | DU-145 prostate 107% | K-562 leukemia 114% | MALME-3M melanoma 110% | MDA-MB-231 breast 110% | RXF 393 renal 90.7% | SF-268 CNS 107% | SF-295 CNS 91.8% | SF-539 CNS 96.1% | UACC-257 melanoma 103% | M14 melanoma 101%
